From PubChem BioAssay AID652115 (Broad Institute, 2013)
Several values for one entry are separate records, joined by “and”; a condition that tells them apart may be missing. Equal entries are not always repeated. Hit rate of the full screen: of about 330,000 compounds, about 3,800 (1.2%) were called active. The sample holds actives, similar compounds and a random draw of the others, so the mix is not that of the screen. Rule as the data show it: active = inhibition above about 15%; inconclusive = no clear call, values can overlap the other calls; inactive = below that. More than one record can exist for a structure, and the calls need not agree.

Each compound was assayed against NAD-dependent protein deacylase sirtuin-5, mitochondrial (Homo sapiens) (UniProt Q9NXA8) (assay: blockers of sirtuin-5 deacylase activity – biochemical, fluorescence imaging, single point, set 5, primary screen (AID 652115)). Details: Purified SirT5, succinyl-peptide AMC, trypsin-coupled fluorescence; at 15 µM; stronger effect = higher value.
NAD-dependent protein deacylase sirtuin-5, mitochondrial (Homo sapiens), sequence (Q9NXA8 whole entry, looked up): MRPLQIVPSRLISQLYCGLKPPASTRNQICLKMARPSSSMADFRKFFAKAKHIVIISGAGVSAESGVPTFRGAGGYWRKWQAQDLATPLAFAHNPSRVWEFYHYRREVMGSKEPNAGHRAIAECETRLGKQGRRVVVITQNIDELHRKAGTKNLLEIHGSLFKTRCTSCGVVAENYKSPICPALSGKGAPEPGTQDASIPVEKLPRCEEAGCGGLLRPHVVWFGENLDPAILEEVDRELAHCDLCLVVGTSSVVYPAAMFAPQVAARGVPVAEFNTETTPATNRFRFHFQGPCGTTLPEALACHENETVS

Row | Structure (SMILES) | inhibition
1 | C#CCOc1ccc(/C=C2/C(=O)ON=C2C)cc1OCC | -2.23% (inactive)
2 | C[C@H]1CN([C@@H](C)CO)S(=O)(=O)c2ccc(-c3cccc(C#N)c3)cc2O[C@H]1CN(C)CC1CC1 | -0.017% (inactive)
3 | Cc1noc(C)c1NC(=O)N(C)C[C@@H]1Oc2cc(Br)ccc2S(=O)(=O)N([C@@H](C)CO)C[C@H]1C | -3.62% (inactive) and 22.1% (active)
4 | C[C@@H](NC(=O)C[C@H]1C[C@@H]2c3cc(NC(=O)Nc4ccccc4F)ccc3O[C@@H]2[C@H](CO)O1)c1ccccc1 | 1.89% (inactive)
5 | COCC(=O)Nc1ccc2c(c1)OC[C@@H](C)N(Cc1ccccn1)C[C@H](C)[C@@H](OC)CN(C)C2=O | -1.91% (inactive)
6 | Cn1cnc(CCNC(=O)C[C@@H]2CC[C@@H]3[C@H](COC[C@@H](O)CN3C(=O)Nc3ccccc3)O2)c1 | 15.8% (active)
7 | C[C@@H]1CN([C@@H](C)CO)C(=O)Cc2cc(NC(=O)Nc3ccc4c(c3)OCO4)ccc2O[C@@H]1CN(C)CC1CCCCC1 | 18.8% (active)
8 | O=C(c1cccc(S(=O)(=O)N2CCCC2)c1)N(Cc1ccco1)C1CCS(=O)(=O)C1 (configuration not stated) | 18.1% (active)
9 | N#C[C@H]1[C@@H](c2ccccc2C2=CCCCC2)[C@H](CO)N1C(=O)c1ccccn1 | 2.41% (inactive)
10 | CCc1nnc(NS(=O)(=O)c2ccc(NC(=S)NC(=O)/C=C/c3cccs3)cc2)s1 | 9.43% (inactive)
11 | O=C(C[C@H]1CC[C@H]2[C@@H](COC[C@@H](O)CN2Cc2nccs2)O1)NCc1ccccc1Cl | 16.4% (active)
12 | Cc1ccc(NC(=O)c2csc3c2CCCC3)cc1 | -2.6% (inactive)
13 | COCOCCn1cc(CN2CCS(=O)(=O)N(Cc3ccc(-c4ccc(OC)cc4)cc3)C(CC(C)C)C2=O)nn1 (configuration not stated) | 18.3% (active)
14 | C[C@@H]1CN([C@H](C)CO)C(=O)c2cccc(NS(C)(=O)=O)c2O[C@@H]1CN(C)S(=O)(=O)c1cccs1 | 1.65% (inactive)
15 | O=c1ccnc(Nc2ccc(Cl)cc2)[nH]1 | -3.58% (inactive)
16 | CCCC#Cc1ccc([C@H]2[C@H](CO)N3CCCCN(S(=O)(=O)CC)C[C@@H]23)cc1 | -5.72% (inactive)
17 | C[C@@H]1CCCCO[C@H](CN(C)Cc2ccc(Cl)c(Cl)c2)[C@H](C)CN([C@@H](C)CO)C(=O)c2cc(NC(=O)CCC(F)(F)F)ccc2O1 | 11% (inactive)
18 | CN(c1ccccc1)S(=O)(=O)c1ccc2[nH]c(=O)[nH]c2c1 | -0.22% (inactive)
19 | CCCNC(=O)N1C[C@H](O)COC[C@H]2O[C@@H](CC(=O)NCc3ccncn3)CC[C@@H]21 | 0.03% (inactive)
20 | COCOCCn1cc(CN2CCS(=O)(=O)N(Cc3ccc(-c4cccc(N(C)C)c4)cc3)C(CC(C)C)C2=O)nn1 (configuration not stated) | -0.197% (inactive)
21 | C[C@@H]1CN([C@H](C)CO)C(=O)c2cc(-c3cccc(F)c3)cnc2O[C@H]1CN(C)C(=O)Nc1ccccc1F | 4.47% (inactive)

Row | Structure (SMILES) | inhibition
22 | Cn1cnnc1SCC(=O)NNC(=O)COc1ccc(Br)cc1 | -1.96% (inactive)
23 | CN1C(=O)c2cc(NC(=O)C3CCOCC3)ccc2OC[C@H]2O[C@@H](CC(=O)NCC3CCCCC3)CC[C@@H]21 | 12.7% (inactive)
24 | COc1ccc(Br)cc1/C=N/Nc1ccc(S(=O)(=O)Nc2ccccc2C(=O)O)cc1[N+](=O)[O-] | 47.2% (active)
25 | N#Cc1ccc(-c2ccc([C@@H]3[C@H]4CNC[C@@H]3N4Cc3cc(F)ccc3F)cc2)cc1 | -3.56% (inactive)
26 | COCCCNC(=S)N(Cc1ccccc1)Cc1ccc(F)cc1 | 15.1% (active)
27 | Cc1ccc(S(=O)(=O)NC[C@H]2CC[C@@H]3[C@@H](CN3Cc3ccccc3C(=O)O)O2)cc1 | -3.22% (inactive)
28 | C/C=C/c1ccc([C@H]2[C@@H](CO)N(C(=O)C3CC3)[C@@H]2CNC(=O)NC(C)C)cc1 | -3.13% (inactive)
29 | CCOC(=O)Cc1ncccc1C(=O)Nc1ccc(OC(F)(F)F)cc1 | -0.166% (inactive)
30 | CC1c2nc3ccccc3n2C(CC(=O)NCCCN2CCOCC2)C(=O)N1Cc1ccccc1 (configuration not stated) | 112% (active)
31 | C[C@@H]1CN([C@H](C)CO)S(=O)(=O)c2ccc(/C=C/c3ccccc3)cc2O[C@@H]1CN(C)Cc1ccccc1 | 23.2% (active)
32 | O=C(CN1CCOCC1)NCC[C@H]1CC[C@@H](NC(=O)Nc2ccc(Cl)cc2)[C@@H](CO)O1 | 2.34% (inactive)
33 | CC(C)NC(=O)N1[C@@H]2c3ccc(-c4ccc(F)cc4)c(=O)n3C[C@@H]2[C@@H](CO)[C@@H]1C(=O)N1CCOCC1 | -2.98% (inactive)
34 | O=C(C1CCCCC1)N1C[C@@H]2N[C@H](C1)C2c1ccc(-c2cccc(F)c2)cc1 (some centres not stated) | 1.22% (inactive) and 3.71% (inactive)
35 | O=C(NC1CCCCC1)N1CC2(C1)[C@@H](c1ccccc1)[C@@H](CO)N2CC1CCOCC1 | -5.9% (inactive)
36 | CN(C)C(CNC(=O)c1cc2ccccc2o1)c1ccccc1 (configuration not stated) | -2.25% (inactive)
37 | C/C(=C\c1ccccc1)C1NC(=O)c2c(sc3c2CCCC3)N1 (configuration not stated) | -1.37% (inactive)
38 | C[C@H]1CCCCO[C@@H](CN(C)C(=O)c2ccccc2)[C@@H](C)CN([C@@H](C)CO)C(=O)c2cc(NS(=O)(=O)c3ccccc3)ccc2O1 | 0.494% (inactive)
39 | CC=Cc1ccc2n(c1=O)C[C@@H]1[C@@H](CO)[C@H](C(=O)N3CCCCC3)[C@H]2N1C(=O)C1CCC1 (mixture of isomers) | -13.5% (inactive)
40 | O=C(c1cccs1)N(Cc1cc2ccccc2[nH]c1=O)CC1CCCO1 (configuration not stated) | 0.632% (inactive)
41 | CCCC#Cc1ccc([C@H]2[C@@H](CO)N3CCCCN(S(=O)(=O)CC)C[C@H]23)cc1 | -3.78% (inactive)
42 | C[C@H](CO)N1C[C@H](C)[C@@H](CN(C)C)Oc2c(NC(=O)Nc3ccc(F)cc3)cccc2C1=O | -3.52% (inactive)

Row | Structure (SMILES) | inhibition
43 | Cc1cc(C=O)c(C)n1-c1ccc(NC2CCCCC2)c([N+](=O)[O-])c1 | 2.63% (inactive)
44 | C[C@@H]1CN([C@H](C)CO)S(=O)(=O)c2ccc(C#C[C@@H](C)O)cc2O[C@@H]1CN(C)Cc1ccc(-c2ccccc2)cc1 | 27% (active) and 4.33% (inactive) and -0.184% (inactive)
45 | CN(C)CC(=O)N1[C@@H](C#N)[C@@H](c2ccccc2-c2ccccc2F)[C@@H]1CO | -0.215% (inactive)
46 | C[C@@H]1CN([C@@H](C)CO)S(=O)(=O)c2ccc(-c3cccnc3)cc2O[C@H]1CN(C)CC1CCOCC1 | 1.51% (inactive)
47 | COc1ccc2c3c(n(C)c2c1)[C@H](CO)N(C(=O)Nc1cccc(F)c1)CC31CN(Cc2nccs2)C1 | 2.85% (inactive)
48 | CN(C)CC(=O)Nc1ccc2c(c1)[C@H]1C[C@H](CC(=O)NCc3ccc4c(c3)OCO4)O[C@@H](CO)[C@H]1O2 | 0.927% (inactive)
49 | C[C@H]1CCCCO[C@@H](CN(C)C(=O)C2CCCCC2)[C@@H](C)CN([C@@H](C)CO)C(=O)c2cc(NS(=O)(=O)c3cccs3)ccc2O1 | 8.81% (inactive)
50 | COCC(=O)N1C[C@@H](C)[C@H](OC)CN(C)C(=O)c2cc(NC(=O)c3cc(C)on3)ccc2OC[C@@H]1C | -4.63% (inactive)
51 | CC(C)(C)c1cc(C(=O)NN)n(Cc2ccc(Cl)cc2Cl)n1 | 1.67% (inactive)
52 | CC(C)c1cn([C@H]2C[C@@H]3O[C@H](CO)CC[C@@H]3O[C@@H]2CCc2ccc(C#CC3CCCCC3)cc2)nn1 | -3.82% (inactive)
53 | Cc1ccc(S(=O)(=O)Nc2ccc3c(c2)C(=O)N([C@H](C)CO)C[C@@H](C)[C@H](CN(C)S(=O)(=O)c2ccc(C)cc2)OCCCC[C@@H](C)O3)cc1 | 15.5% (active)
54 | COc1ccc(NC(=O)Nc2ccc3c(c2)CC(=O)N([C@@H](C)CO)C[C@H](C)[C@@H](CN(C)Cc2ccc4c(c2)OCO4)O3)cc1 | 3.53% (inactive)
55 | CO[C@H]1CN(C)C(=O)c2cc(NC(=O)c3cnccn3)ccc2OC[C@@H](C)N(CC2CC2)C[C@@H]1C | 0.994% (inactive)
56 | Cc1csc(NC(=O)c2ccc(-c3ccc(Cl)cc3Cl)o2)n1 | -0.507% (inactive)
57 | O=C1CN(Cc2ccc(F)cc2)C[C@H]2[C@@H](c3ccc(Br)cc3)[C@H](CO)N12 | 2.52% (inactive)
58 | O=C(NCC1CC1)[C@@H]1[C@@H](CO)[C@@H]2Cn3c(ccc(-c4ccccc4)c3=O)[C@H]1N2C(=O)C1CC1 | -28% (inactive)
59 | O=S(=O)(c1ccccc1F)N1[C@@H]2CNC[C@H]1C2c1ccc(-c2cncnc2)cc1 (some centres not stated) | -2.66% (inactive)
60 | O=C(Nc1nnc(C2CC2)s1)c1ccccn1 | 23.4% (active)
61 | CC(=O)Nc1ccc(CNc2nc(NCCN(C)C)nc3cc(-c4ccccc4)sc23)cc1 | 2.52% (inactive)
